# Rab9 prom act: activates the Rab9 promoter; Huh7 Rab9 promoter-luciferase reporter, luminescence, 24 h; Potency, µM (titrated, usually from 9.22 µM), for inactives: at the highest dose activation, negative = inhibition, hits mostly activators; 2.8% of 320,000 active; AID 485297; note: % of control where 0% means no effect; nearly all actives have a fitted effect of over 60% in size
#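 Luciferase signal after 10 min detection reagent at ambient indicates Rab9 promoter upregulation; stably transfected Huh7 cells were treated 24 h with compound in DMSO at 37 °C, 5% CO2.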
# ELG1 repair inh: inhibitors of ELG1-dependent DNA repair in HEK293T cells; 2.3% of 330,000 active; HEK293T ELG1-luciferase reporter, luminescence, 16 h; DNA damage induced by 5-fluorouridine; Potency, µM (top dose mostly 46.1 µM), without a hit: at the highest dose activity change, negative = inhibition, hits mostly inhibitors; AID 504467; note: % is set by controls: 0 for no effect and ±100 for the full control effect; nearly all actives have a fitted effect of over 55% in size
#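 5-Fluorouridine DNA damage + compound/DMSO, 2,000 cells/well, 16 h, 37 °C/5% CO2. ONE-Glo, 30 min RT, luminescence. Readout = decrease in reporter signal.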
# SMN2 splice up: SMN2 splice variant enhancement. HEK293 SMN2-luciferase splicing reporter, luminescence, 30-36 h. 2.8% of 210,000 active. Potency, µM (highest dose often 46.1 µM), without a hit: at the top dose activity change, positive = activation, most hits filed as activators. AID 1458; note: % of control where 0% means no effect; nearly all actives have a fitted effect of over 55% in size
#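 qHTS luciferase splicing reporter: luminescence rises when SMN2 exon 7 is included in transfected HEK293 cells. Compound exposure lasted 30-36 h at 37C, with 4.5 mM final sodium butyrate as control, followed by a ONE-Glo read.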
# FLuc modulator: firefly luciferase modulation, counter-screen for miR-21 project | AID 588342 | Potency, µM (top dose mostly 57.5 µM), inactives show top-dose activity change, negative = inhibition, actives largely listed as inhibitors | purified FLuc, Km substrates, luminescence inhibition | P08659 | 6.9% of 360,000 active;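 note: plate controls were vehicle for no effect and reference inhibitor for full effect; nearly all actives have a fitted effect of over 55% in size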
# Target sequence (P08659 whole entry, looked up): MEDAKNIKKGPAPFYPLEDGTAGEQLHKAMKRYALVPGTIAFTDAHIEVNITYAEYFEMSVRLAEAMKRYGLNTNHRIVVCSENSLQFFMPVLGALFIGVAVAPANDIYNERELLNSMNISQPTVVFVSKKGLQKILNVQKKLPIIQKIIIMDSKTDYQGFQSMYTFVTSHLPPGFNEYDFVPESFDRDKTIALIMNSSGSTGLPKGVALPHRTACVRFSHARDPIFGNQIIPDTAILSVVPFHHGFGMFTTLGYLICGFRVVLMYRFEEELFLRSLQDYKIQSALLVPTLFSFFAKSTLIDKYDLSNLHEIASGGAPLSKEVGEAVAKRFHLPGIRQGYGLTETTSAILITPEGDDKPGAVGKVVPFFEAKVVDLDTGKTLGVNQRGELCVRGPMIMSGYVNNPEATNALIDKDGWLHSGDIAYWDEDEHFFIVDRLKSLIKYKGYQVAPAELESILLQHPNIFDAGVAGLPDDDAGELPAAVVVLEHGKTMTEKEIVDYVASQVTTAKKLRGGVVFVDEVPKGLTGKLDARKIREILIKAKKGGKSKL
#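 Biochemical qHTS of compounds, final roughly 60 µM downward over six points, against 10 nM purified firefly luciferase using Km concentrations of substrates (10 uM D-luciferin, 10 uM ATP) in Tris acetate pH 7.5 buffer; luminescence output.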
# NPC1 promoter act: NPC1 promoter activation; Potency, µM (doses to about 9.22 µM), inactives show at the top dose activation, most hits filed as activators; 2.4% of 320,000 active; Huh7 NPC1 promoter luciferase reporter, 24 h; note: % of control where 0% means no effect; nearly all actives have a fitted effect of over 60% in size
#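 Cells: Huh7 expressing luciferase under the NPC1 promoter, 1500/well. Seeded 2 h, compound added, incubated 24 h at 37 °C. Luciferase reagent, 10 min ambient, then luminescence.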
# ELG1 genotoxic: genotoxicity induction in ELG1-luciferase HEK293T cells | HEK293T ELG1-luciferase reporter, luminescence, 16 h | Potency, µM (series often up to 46 µM), inactives show at the highest dose activity change, positive = activation, most hits filed as activators | 1.3% of 330,000 active | AID 504466; note: % of control where 0% means no effect; nearly all actives have a fitted effect of over 60% in size
#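 Screening used a luciferase reporter fused to human ELG1 in HEK293T cells. Luminescence was read on a CCD plate imager after 16 hr exposure and 30 min ONE-Glo incubation.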
# * hit, by the source's call; ? = inconclusive; . = not tested or not shown; [ ] = remark or other dose. Shown are actives, neighbours in structure and some others; about 9.3% of the full set was active somewhere. Calls come from the whole dose curve; as a rule, active = well fitted curve in the direction sought with a large enough effect; inconclusive = small, poorly fitted or top-dose-only effect, or another doubt; inactive = no such curve, though single readings can be large; an effect the other way counts as inactive or inconclusive. Potency is the fitted concentration of half-maximal effect.
SMILES,Rab9 prom act,ELG1 repair inh,SMN2 splice up,FLuc modulator,NPC1 promoter act,ELG1 genotoxic
Cc1ccc(-c2noc(COc3ccccc3C)n2)cc1,22.5%,?,18.7%,21.3µM*,18.1%,?
COc1ccc(-c2csc(Nc3cc(C)ccn3)n2)cc1C,?,?,.,8.49µM*,21.4%,2.2%
COc1ccc(-c2cc(C(=O)Nc3ccc(C(N)=O)cc3)c3ccccc3n2)cc1OC,25.4%,?,?,3.38µM*,10.3%,-1.0%
COc1ccc(/C=C/C(=O)c2ccncc2)c2ccccc12,-5.3%,3.6%,-56.7%,?,1.5%,-3.6%
CCc1nc(N2CCCC(C)C2)c2oc3ccccc3c2n1 (centres undefined),-12.4%,?,.,-10.1%,5.4%,-10.7%
CC1CCN(C(=O)C2CCN(CCCc3ccccc3)CC2)CC1,3.4%,-14.4%,8.4%,1.6%,0.1%,0.5%
CCc1cccc(CC)c1NC(=O)C[n+]1cccc(C(N)=O)c1,-3.2%,9.2%,5.6%,-0.2%,-2.3%,-2.6%
C=CCn1cccc(C(=O)Nc2cc(OC)ccc2OC)c1=O,21.3%,-7.5%,-2.6%,-5.4%,13.9%,0.0%
COc1cc(OC)cc(N(C(=O)c2ccco2)C(C(=O)NC2CCCC2)c2ccc(N(C)C)cc2)c1 (centres undefined),4.8%,?,-13.4%,0.3%,-10.4%,0.2%
O=C1c2ccccc2NC(c2ccc(-c3cccs3)o2)N1O (centres undefined),0.9%,?,.,12µM*,9.5%,?
COc1cc(NC(=O)c2cc(-c3ccccc3Cl)on2)cc(OC)c1OC,-17.7%,9.2µM*,.,?,-29.9%,-4.9%
O=C(Nc1ccc2nc(-c3cccnc3)[nH]c2c1)c1ccccc1F,8.1%,-7.9%,0.2%,15.1µM*,1.3%,8.2%
Cc1noc(/C=C/c2nn(C)cc2Cl)c1[N+](=O)[O-],1.5%,?,.,?,-3.8%,-25.2%
O=C(CSc1ncccn1)NC(=O)Nc1ccc2c(c1)OCCO2,15.5%,?,7.9%,23.9µM*,2.0%,9.6%
CCCCC1(C)OC(=O)C(=Cc2ccc(N(CC)CC)cc2)C(=O)O1 (centres undefined),-4.4%,11.6%,4.4%,?,-4.5%,3.9%
COc1cc2c(cc1OC)CN(c1ccc([N+](=O)[O-])cc1Cl)CC2,-3.5%,-23.6%,-37.4%,-10.5%,-7.2%,9.8%
CCOC(=O)c1c(-c2ccccc2)csc1NC(=O)CCN1CCOCC1,-4.3%,23.1µM*,-8.0%,-1.0%,-0.1%,-4.1%
CCOC(=O)c1sc(NS(=O)(=O)c2ccccc2Cl)nc1C,0.1%,1.2%,-8.8%,-2.3%,-0.3%,5.9%
O=C(/C=C/c1cccc(F)c1)Nc1cc(S(=O)(=O)N2CCOCC2)ccc1Cl,.,25.9µM*,.,.,.,-7.3%
Cc1ccc(C2=Nc3ccccc3N(CC(=O)NCc3ccccc3Cl)C(=O)C2)cc1C,.,.,.,9.53µM*,.,.
COc1ccc(CCNC(=O)CCc2c(C)nc3cc(-c4ccccc4)nn3c2C)cc1OC,.,.,20.4%,?,.,.
CC(C)CCN1CC(O)=C(c2nc(-c3ccc(Cl)cc3)cs2)C1=N,-1.7%,?,?,6.0%,0.0%,?
CCOC(=O)C1CCN(C(=O)c2ccc3snnc3c2)CC1,-3.0%,?,-7.5%,-2.2%,-0.7%,0.2%
COc1ccc(-c2csc(-n3ncc(-c4cccs4)c3N)n2)cc1,6.4%,-16.7%,-5.7%,4.26µM*,-5.9%,1.3%
CCSc1nnc(NC(=O)c2ccc(C)o2)s1,?,?,15.8µM*,16.9µM*,?,18.4µM*
SMILES,Rab9 prom act,ELG1 repair inh,SMN2 splice up,FLuc modulator,NPC1 promoter act,ELG1 genotoxic
CN(C)c1ccc(N=Nc2ccccc2C(=O)OCC(=O)N(C)c2ccccc2)cc1,22.6%,13µM*,?,1.35µM*,24.3%,-1.8%
CC(/C=C/c1ccccc1)=N\Nc1nc(-c2ccccc2)cs1,-3.6%,1.0%,-22.9%,3.6%,-4.0%,-8.0%
O=c1[nH]c(COc2ccc(Cl)cc2Br)nc2ccccc12,2.82µM*,?,.,6.01µM*,2.82µM*,?
O=C(Nc1ccc(-c2nc3ccccc3o2)cc1)c1ccc2c(c1)OCO2,.,.,-3.6%,4.9%,.,.
COc1ccc(C(=O)O/N=C(/C)c2cccs2)cc1,-1.7%,27.0%,-2.6%,0.0757µM*,-2.6%,1.8%
CCOc1ccc(C(=O)COC(C)=O)cc1,8.9%,21.1%,3.9%,?,-0.3%,2.8%
O=C(CSc1nc2ccccc2o1)c1ccccc1,?,?,17.2%,10.7µM*,?,11.1%
Cc1cc(NC(=O)C(C)Sc2nc(-c3cccs3)nc3ccccc23)no1 (centres undefined),-7.7%,-15.2%,.,2.4%,-3.9%,0.7%
CCc1cnc2c(c1SCC(=O)NCc1ccccc1)c(=O)n(C)c(=O)n2C,.,.,.,-3.9%,.,.
COc1ccccc1NS(=O)(=O)c1cccc(C(=O)N/N=C/c2ccc3c(c2)OCCO3)c1,1.5%,10.0%,22.7%,10.7µM*,-1.4%,3.5%
COc1ccc(-c2cc(C(=O)NC(C)c3ccccn3)c3ccccc3n2)cc1OC (centres undefined),-6.3%,16.4µM*,.,7.57µM*,-1.4%,-4.4%
O=C(NCc1cccnc1)c1ccc(COc2ccc3c(c2)CCC3)o1,-1.2%,?,-52.3%,?,4.1%,-8.0%
CCOc1ccc(NC(=O)c2nn(C)cc2Br)cc1,3.16µM*,?,.,7.57µM*,?,?
O=C(Nc1ccccc1)C1=C[C@H](c2ccccc2)C[C@H](OCc2ccc(CO)cc2)O1,0.4%,-11.3%,.,?,1.9%,1.5%
O=C(NC1CCCCC1)c1ccc(S(=O)(=O)c2ccccc2Cl)c([N+](=O)[O-])c1,-1.4%,5.8µM*,3.5%[1.84 µM],5.2%,-5.6%,-5.3%
CN(CCc1ccccn1)C(=O)c1nn2c(C(F)(F)F)cc(-c3ccco3)nc2c1Cl,2.0%,?,-14.8%,-0.6%,0.1%,-24.4%
Cc1cc(C)n(-c2nc(NC(C)(C)C)nc(NC(C)(C)C)n2)n1,-4.5%,?,-48.9%,-0.2%,-1.3%,-4.3%
CCOc1cc(/C=C/C(=O)c2ccc(C)cc2)ccc1OCC(=O)N(C)C,-14.8%,18.4µM*,-15.0%,?,-5.1%,-13.0%
COC(=O)c1ccc(OCC(=O)c2ccccc2)cc1,3.16µM*,?,12.6µM*,7.57µM*,3.16µM*,?
Cc1cc(-c2nc(-c3ccncc3)no2)ccc1[N+](=O)[O-],3.98µM*,?,.,4.78µM*,2.24µM*,?

# Screens deposited in PubChem BioAssay by National Center for Advancing Translational Sciences (NCATS).
